We go through 40 compounds from PubChem BioAssay (NCI).

Where “and” joins values, the source holds several entries; their conditions need not be identical. Equal values may be shown once. About 83,000 compounds went through this panel and 20% of them were active in at least one assay; those are over-represented in the sample as a whole.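 Note: values are percent growth. 100 is the growth of untreated cells, values between 100 and 0 indicate rising inhibition; between -100 and 0 indicates cell death.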 Unmarked numbers belong to inactive results. Calls of active or inactive are those of the source. How the source made its calls: active means growth percent below 10; inactive means the rest.

This assay concerns MDA-MB-468 breast. Description: NCI-60 one-dose screen, 48 h (100 = growth as untreated, 0 = no growth, -100 = all killed). Particulars: 10 µM unless noted.
In the case of `CCOC(=O)c1c(/C=C/C(=O)O)nc2ccccc2c1/C=C/c1ccccc1`, the growth was 7.2% (active).

Regarding `O=S(=O)(NCCCNc1nccc(-c2c(-c3ccc(F)c(O)c3)nc3sccn23)n1)c1ccc(Cl)cc1`, the growth is 82.8%.

Consider `CCN=C1C=CC(=C(c2ccc(N(C)C)cc2)c2ccc(N(C)C)cc2)c2ccccc21`, for which the growth is -26.8% (active).

`O=C1C2C3C=CC(O3)C2C(=O)N1Nc1ccccc1` (stereo not given): the growth is 105%.

Consider `O=C(Oc1cccc2ccccc12)Oc1cccc2ccccc12`, for which the growth is 117%.

Consider `CSc1nc(NCCO)c(C#N)c(-c2cccc([N+](=O)[O-])c2)n1`, for which the growth was 105%.

For the compound `COC(=O)CCC1=C(C)/C(=C/c2[nH]c(-c3ccc[nH]3)cc2OC)N=C1C`, the growth was 45.2%.

In the case of `O=C(Cn1cc(CN2C(=O)c3ccccc3S2(=O)=O)nn1)Nc1nc2ccccc2s1`, the growth is 130%.

On to `COc1ccc(/C(C#N)=C/c2ccccn2)cc1`, for which the growth is 89% and 82%.

For the compound `Oc1c(Cl)cc(Oc2cc(Cl)c(O)c(CN3CCOCC3)c2)cc1CN1CCOCC1`, the growth was 84%.

As for `O=C(O)CS(=O)c1ccc(Cl)cc1` (stereo not given), the growth was 103%.

Turning to `O=C1c2c(c3c4ccccc4[nH]c3c3ccc4ccccc4c23)C(=O)N1CCN1CCOCC1`, the growth is 58.6%.

`Fc1ccc(-c2cn3c(-c4c[nH]c5ccc(Br)cc45)csc3n2)cc1`: the growth was 74.9%.

With `Nc1cc2c([nH]c[n+]2CC#CCCl)c(SCC#CCCl)n1`, the growth is -57.1% (active).

Turning to `COc1cc(-c2nn(-c3ccc(Br)cc3)cc2C(=O)O)ccc1O`, the growth was 103%.

Take `CCCCN(CCCC)CCCCCCCCC(O)c1cc2ccccc2c2ccccc12` (stereo not given): the growth was 29.1%.

Turning to `COc1ccc(-c2nn(-c3ccc(NC(=O)Nc4ccc(Cl)c(Cl)c4)cc3)cc2-c2ccncc2)cc1Cl`, the growth is -33.2% (active).

With `COc1ccc(C(O)c2ccccc2)cc1` (stereo not given), the growth was 3.29% (active).

As to `COc1ccc(-c2cc(-c3ccc(Nc4nc(Nc5ccccc5)nc(Nc5ccc(Cl)cc5)n4)cc3)nc(N)c2C#N)cc1`, the growth is -31.1% (active).

As for `CN1C(=O)C(C2=NNC(c3ccccc3C(=O)O)C2)C(=O)N(C)C1=O` (stereo not given), the growth was 96.4%.

Turning to `Nc1ncncc1-c1ccc(F)cc1`, the growth is 105%.

With `O=C1/C(=C/c2ccccc2)CN(C(=O)c2cccnc2)C/C1=C\c1ccccc1`, the growth is -49.2% (active).

Regarding `COc1cc(NCCN=C(N)NC(N)=NC(C)C)c2ncccc2c1`, the growth was -46.5% (active).

`CCNC(=O)Oc1ccc(/C(=C(/C)c2ccccc2)c2ccc(OCCN3CCCC3)cc2)cc1`: the growth was 80.3%.

As to `Cc1cc(Cl)ccc1Nc1nc(C(F)(F)F)ccc1C(=O)NCC(=O)N/N=C/c1c(Cl)cccc1Cl`, the growth was 105%.

Consider `O=C(/C=C/C12c3ccccc3C(c3ccccc31)C1C(=O)NC(=O)C12)c1ccc(Cl)cc1Cl` (stereo not given), for which the growth was 23.8%.

For `COc1ccc(-c2cc(-c3ccc(Cl)cc3)c(C#N)c(=O)n2CCCCC(=O)Nc2ccccc2N)cc1`, the growth is 47.9%.

As to `Cc1ccc(C2SCC(=O)N2Cc2ccccc2)cc1` (stereo not given), the growth is 87.3%.

On to `CN1CCN(Cc2ccc(NC(=O)c3cncc(C#Cc4ncc5ccccn45)c3)cc2C(F)(F)F)CC1`, for which the growth was 36.5%.

Turning to `O=C1Nc2cc(Cl)ccc2Oc2cc(Oc3ccccc3)ccc21`, the growth is 1.71% (active).

As for `CCCCCN(CCCCC)CCC[C@@H](C)[C@H]1CC[C@H]2[C@@H]3[C@H](OCCCN)C[C@@H]4C[C@H](OCCCN)CC[C@]4(C)[C@H]3C[C@H](OCCCN)[C@]12C`, the growth was 71.1%.

`COc1cc(NCC(=O)Nc2cc(Nc3cccc(C(F)(F)F)c3)ncn2)c(Cl)c(OC)c1Cl`: the growth was 101%.

Take `COc1ccc(-c2coc3c(CO)c(O)ccc3c2=O)cc1`: the growth is 82.9%.

For the compound `CC1OC(n2c3ccccc3c3c4c(c5c6ccccc6[nH]c5c32)C(=O)N(CCN[C@@H]2CCC[C@H]2N)C4=O)CC(O)C1O` (stereo not given in full), the growth was -26.9% (active).

For `CN(CCCNC(=O)CCOCCOCCOCCNC(=O)Cc1ccc2ccc3cccc4ccc1c2c34)CCCNc1cc(-c2ccc3ccccc3c2)nc2ccccc12`, the growth is -92.2% (active).

As for `N/C(=N\c1nc2ccccc2s1)NC(=O)Nc1ccccc1Cl`, the growth is 16.6%.

`CC1(C)[C@H](O)CC[C@]2(C)[C@@H]1CC[C@@]13C[C@@H](CC[C@H]12)[C@@](O)(CO)C3`: the growth was 106%.

On to `CSc1ccc(-c2cc(-c3ccc(NC(=O)CCCN4CCCC4)cc3)nc(-c3ccc(NC(=O)CCCN4CCCC4)cc3)c2)cc1`, for which the growth was 14.4%.

As for `O=C(CN1C(=O)CSC1=O)Nc1ccc(C(=O)/C=C/c2cc3ccccc3nc2Cl)cc1`, the growth was 48.7%.

Take `COc1ccc2cc(-c3ccc(C(=O)NN)c(C)n3)ccc2c1`: the growth was 106%.
